Inconclusive results are not listed. Active and inactive are the calls of the source. Unless noted, the call rests on the fitted dose curve.

Assay [1] can be described thus: Nuclear factor erythroid 2-related factor 2/antioxidant responsive element (Nrf2/ARE) small molecule agonists: luciferase reporter gene qHTS assay in human keratinocytes (AID 1919969). Further: nearly all actives have a fitted effect of over 35% in size. Further: potency means the concentration at half of the fitted maximal effect.
Assay [2] addresses Gonadotropin-releasing hormone receptor (Homo sapiens) (UniProt P30968). As to the kind of experiment: Human gonadotropin-releasing hormone receptor (GnRHR) small molecule agonists, calcium flux assay in GnRHR-HEK293 cells (AID 1920063). Further: nearly all actives have a fitted effect of over 35% in size. The method in brief:
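Fluorescence kinetics (480 nm excitation, 540 nm emission; 3 min, 1 s steps) report calcium mobilisation in human GnRHR-HEK293 cells in agonist mode. Dye incubation: 1 h, 37 C.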

Assay [3] has as its target KiSS-1 receptor (Homo sapiens) (UniProt Q969F8). As to the kind of experiment: Human kisspeptin (KISS1R) small molecule agonists, calcium flux assay in KISS1R-HEK293 cells (AID 1920064; active means well fitted activation curve with a large enough effect in the repeat runs). The method in brief: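 Measures KISS1R agonism through calcium-sensitive dye fluorescence in stably transfected HEK293 cells, read for 3 min after pin-tool compound delivery; 15-point titrations in triplicate.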

Assay [4] can be described thus: G protein-coupled receptor (GPCR) small molecule agonists, calcium flux assay: HEK293 wild type cell line counter screen (AID 1920065). The essentials: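 Readout: fluorescence at 480 nm excitation/540 nm emission, sampled at 1 s intervals for 3 min. Cells had been cultured 18 h, then dye-loaded 1 h at 37 C before compound or ATP addition.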
A short description of assay [5]: p53 small molecule agonists, cell-based qHTS assay with human liver microsomes (AID 1963577). The essentials: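 p53RE-bla reporter cells were pre-incubated 5 h at 37 C, then treated with compounds plus human liver microsomes (0.5 mg/mL final) and NADPH (0.5 mg/mL final) for 16 h at 37 C. Beta-lactamase activity was read by LiveBLAzer fluorescence after 2 h at room temperature.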

Assay [6] addresses 5-hydroxytryptamine receptor 2A (Homo sapiens) (UniProt P28223). In words: 5-hydroxytryptamine receptor 2A (HTR2A) small molecule antagonists, cell-based qHTS assay (AID 1963586). Further: nearly all actives have a fitted effect of over 45% in size. The method in brief:
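Antagonist-mode intracellular calcium assay: DOI (4 nM) added after 5 min compound pre-incubation at room temperature to dye-loaded HTR2A-CHO cells. Fluorescence followed for 3 min, sampled every second.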

The target is the same in assay [7]. As to the kind of experiment: 5-hydroxytryptamine receptor 2A (HTR2A) small molecule agonists, cell-based qHTS assay (AID 1963587). Further: nearly all actives have a fitted effect of over 30% in size. The method in brief:
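Kinetic calcium-flux fluorescence (2 min, 1 sec intervals) after compound addition in agonist mode. HTR2A-CHO cells were cultured 18 h, then dye-loaded 1 h at 37 C.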

Assay [8] addresses Muscarinic acetylcholine receptor M1 (Homo sapiens) (UniProt P11229). As to the kind of experiment: Cholinergic receptor muscarinic 1 (CHRM1) small molecule agonists, cell-based qHTS assay (AID 1963589). Further: nearly all actives have a fitted effect of over 35% in size. The essentials:
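Each compound was tested at 15 concentrations across three independent runs on dye-loaded CHO cells stably expressing human CHRM1, reading intracellular calcium fluorescence kinetically at 1 sec intervals.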

Assay [9] addresses Beta-2 adrenergic receptor (Homo sapiens) (UniProt P07550). As to the kind of experiment: Adrenergic beta2 receptor (ADRB2) small molecule antagonists, cell-based qHTS assay (AID 1963592). Further: series mostly up to about 92 µM; nearly all actives have a fitted effect of over 50% in size. The essentials:
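Cells (CHO, stable ADRB2 overexpression) incubated 18-20hr at 37C; compounds added from DMSO; agonist mix (1nM isoproterenol, 100uM IBMX, 25uM Ro-20-1724) added; 0.5hr RT; d2-cAMP and anti-cAMP-cryptate added; 1hr RT; 665/615 nm read.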

For assay [10], the target named is D(2) dopamine receptor (Homo sapiens) (UniProt P14416). In words: Dopamine D2 receptor (DRD2) small molecule agonists, cell-based qHTS assay (AID 1963594). Further: nearly all actives have a fitted effect of over 35% in size. The method in brief: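 cAMP accumulation in DRD2-HEK293 cells measured by HTRF after 1 h detection; compounds added 10 min before NKH477 (200nM […]) forskolin-analogue stimulation, 30 min at room temperature, with Ro20-1724 present at 0.1 mM final.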

The target is the same in assay [11]. As to the kind of experiment: Dopamine D2 receptor (DRD2) small molecule antagonists, cell-based qHTS assay (AID 1963595; active means well fitted inhibition curve with a large enough effect in the signal ratio in the repeat runs, with a control signal flat; the % refers to the signal ratio). The method in brief: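 HEK293 cells stably expressing DRD2, preincubated with 0.1 mM Ro20-1724 and compounds 10 min, were stimulated with 200 nM NKH477 plus 12 nM quinpirole for 30 min at room temperature; cAMP measured by HTRF (665/620 nm).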

A short description of assay [12]: p53 small molecule agonists, cell-based qHTS assay with rat liver microsomes (AID 1963578). The essentials: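 p53RE-bla cells were exposed to compounds together with rat liver microsomes (0.5 mg/mL final) and NADPH (0.5 mg/mL final) for 16 h at 37 C, then read by LiveBLAzer beta-lactamase fluorescence after 2 h at room temperature.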
Assay [13] in a line: p53 small molecule agonists, cell-based qHTS assay with human liver microsomes: qHTS cell viability counter screen (AID 1963579). Further: nearly all actives have a fitted effect of over 45% in size. The method in brief:
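p53RE-bla cells (4,000/well) were pre-incubated 5 h at 37 C, then given compounds in DMSO plus human liver microsomes (0.5 mg/mL final) and NADPH (0.5 mg/mL final) for 16 h at 37 C. Viability was read by CellTiter-Glo luminescence.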

Assay [14] in a line: p53 small molecule agonists, cell-based qHTS assay with rat liver microsomes: qHTS cell viability counter screen (AID 1963580). Further: nearly all actives have a fitted effect of over 45% in size. The essentials:
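Intracellular ATP, by CellTiter-Glo luminescence, defines viability. HCT-116 p53RE-bla cells, 4,000 per well, were compound-treated in the presence of rat liver microsomes and NADPH for 16 h at 37 C.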

Assay [15] can be described thus: p53 small molecule agonists, cell-based qHTS assay (AID 1963582; active means well fitted activation curve with a large enough effect in the signal ratio in the repeat runs, not every such curve was filed as active; the % refers to the signal ratio). The method in brief: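 Compounds are pin-transferred in DMSO onto p53RE-bla cells and incubated 16 h at 37 C. The B/G FRET beta-lactamase substrate is then applied for 2 h at RT and fluorescence recorded.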
Assay [16] addresses Muscarinic acetylcholine receptor M1 (Homo sapiens) (UniProt P11229). In words: Cholinergic receptor muscarinic 1 (CHRM1) small molecule antagonists, cell-based qHTS assay (AID 1963588). Further: nearly all actives have a fitted effect of over 40% in size. Further: potency means the concentration at half of the fitted maximal effect. The method in brief: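 CHRM1-CHO calcium-flux assay, antagonist mode. Cells were seeded 18 h, dye-loaded 1 h at 37 C and given compound for 5 min at RT, then acetylcholine was added at 50nM. FDSS fluorescence was read 3 min; 15 concentrations, three runs.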

The nature of assay [17]: cAMP Responsive Elements (CRE) small molecule agonists, cell-based qHTS assay (AID 1963590). The essentials: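 Cell line: CRE-bla HEK 293T; medium DMEM/10% dialyzed FBS/0.1 mM NEAA/1 mM pyruvate/25 mM HEPES; 3 h compound exposure; beta-lactamase FRET readout after 2 h substrate loading at RT.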
Assay [18] is described as follows: cAMP Responsive Elements (CRE) small molecule antagonists, cell-based qHTS assay (AID 1963591; active means well fitted inhibition curve with a large enough effect in the signal ratio in the repeat runs, not every such curve was filed as active; the % refers to the signal ratio). The method in brief:
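Inhibition of NKH477-driven (0.25 uM final) CRE-beta-lactamase signal in HEK293T cells, 3 h compound exposure at 37 °C, detected by FRET substrate fluorescence.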

A short description of assay [19]: p53 small molecule agonists, cell-based qHTS assay: qHTS cell viability counter screen (AID 1963581). Further: nearly all actives have a fitted effect of over 45% in size. The essentials: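 In the same plates used for the p53 bla reporter, HCT-116 cells given compounds for 16 h at 37 C received CellTiter-Glo; luminescence was recorded 30 min later at room temperature.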
The target of assay [20] is Beta-2 adrenergic receptor (Homo sapiens) (UniProt P07550). As to the kind of experiment: Adrenergic beta2 receptor (ADRB2) small molecule agonists, cell-based qHTS assay (AID 1963593).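 Further: CHO cells stably overexpressing human ADRB2.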 The essentials: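 CHO cells stably over-expressing ADRB2 were plated overnight at 37C, then dosed with compounds plus a stimulation mix containing 100uM IBMX and 25uM Ro-20-1724 for 0.5hr at room temperature. cAMP was measured by HTRF competition, 1hr.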
Chain of Beta-2 adrenergic receptor (Homo sapiens) (P07550 whole entry, looked up): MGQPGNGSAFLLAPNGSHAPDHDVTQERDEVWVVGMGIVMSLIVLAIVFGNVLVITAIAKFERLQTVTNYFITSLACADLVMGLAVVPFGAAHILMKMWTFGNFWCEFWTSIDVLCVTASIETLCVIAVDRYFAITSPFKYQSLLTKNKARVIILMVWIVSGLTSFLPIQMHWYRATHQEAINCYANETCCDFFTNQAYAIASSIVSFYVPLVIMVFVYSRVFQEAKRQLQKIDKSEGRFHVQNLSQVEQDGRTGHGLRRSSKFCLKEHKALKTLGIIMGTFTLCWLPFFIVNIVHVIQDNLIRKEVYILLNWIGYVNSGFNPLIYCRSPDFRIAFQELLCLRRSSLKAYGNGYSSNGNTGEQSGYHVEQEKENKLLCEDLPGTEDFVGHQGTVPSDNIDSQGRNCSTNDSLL

Chain of Muscarinic acetylcholine receptor M1 (Homo sapiens) (P11229 whole entry, looked up): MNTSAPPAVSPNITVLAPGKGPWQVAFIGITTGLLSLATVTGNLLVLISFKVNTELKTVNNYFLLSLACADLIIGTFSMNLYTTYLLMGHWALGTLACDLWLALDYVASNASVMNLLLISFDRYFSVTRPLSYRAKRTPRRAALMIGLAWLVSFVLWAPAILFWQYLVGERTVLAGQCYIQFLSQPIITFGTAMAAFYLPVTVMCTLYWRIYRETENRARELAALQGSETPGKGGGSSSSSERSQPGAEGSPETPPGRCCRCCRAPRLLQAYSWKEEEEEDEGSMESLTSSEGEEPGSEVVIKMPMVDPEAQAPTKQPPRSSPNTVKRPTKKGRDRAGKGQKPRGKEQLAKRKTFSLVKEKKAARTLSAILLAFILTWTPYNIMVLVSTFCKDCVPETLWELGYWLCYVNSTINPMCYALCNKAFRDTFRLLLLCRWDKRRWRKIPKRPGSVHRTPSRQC
Chain of D(2) dopamine receptor (Homo sapiens) (P14416 whole entry, looked up): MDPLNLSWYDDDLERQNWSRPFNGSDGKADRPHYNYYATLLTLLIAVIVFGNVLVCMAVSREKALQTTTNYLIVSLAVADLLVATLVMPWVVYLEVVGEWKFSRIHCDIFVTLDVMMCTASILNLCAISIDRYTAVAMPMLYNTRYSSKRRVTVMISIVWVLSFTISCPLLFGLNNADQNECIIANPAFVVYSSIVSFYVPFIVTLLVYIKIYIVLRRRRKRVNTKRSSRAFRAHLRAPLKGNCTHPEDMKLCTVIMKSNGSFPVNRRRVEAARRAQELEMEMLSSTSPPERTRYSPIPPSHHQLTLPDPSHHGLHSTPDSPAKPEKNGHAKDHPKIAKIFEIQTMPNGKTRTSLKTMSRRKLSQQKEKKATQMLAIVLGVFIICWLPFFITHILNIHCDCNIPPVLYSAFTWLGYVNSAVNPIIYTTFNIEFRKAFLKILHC
Chain of KiSS-1 receptor (Homo sapiens) (Q969F8 whole entry, looked up): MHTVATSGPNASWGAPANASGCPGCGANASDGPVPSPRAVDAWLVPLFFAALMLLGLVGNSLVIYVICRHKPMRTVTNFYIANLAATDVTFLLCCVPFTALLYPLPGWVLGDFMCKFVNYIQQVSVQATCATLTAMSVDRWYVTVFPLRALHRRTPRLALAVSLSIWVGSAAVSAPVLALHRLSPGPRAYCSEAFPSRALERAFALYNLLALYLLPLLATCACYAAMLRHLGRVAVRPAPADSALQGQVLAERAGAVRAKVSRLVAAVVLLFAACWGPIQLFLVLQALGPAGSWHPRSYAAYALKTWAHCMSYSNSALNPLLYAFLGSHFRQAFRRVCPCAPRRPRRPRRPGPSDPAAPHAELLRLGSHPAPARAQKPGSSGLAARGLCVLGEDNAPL
Chain of 5-hydroxytryptamine receptor 2A (Homo sapiens) (P28223 whole entry, looked up): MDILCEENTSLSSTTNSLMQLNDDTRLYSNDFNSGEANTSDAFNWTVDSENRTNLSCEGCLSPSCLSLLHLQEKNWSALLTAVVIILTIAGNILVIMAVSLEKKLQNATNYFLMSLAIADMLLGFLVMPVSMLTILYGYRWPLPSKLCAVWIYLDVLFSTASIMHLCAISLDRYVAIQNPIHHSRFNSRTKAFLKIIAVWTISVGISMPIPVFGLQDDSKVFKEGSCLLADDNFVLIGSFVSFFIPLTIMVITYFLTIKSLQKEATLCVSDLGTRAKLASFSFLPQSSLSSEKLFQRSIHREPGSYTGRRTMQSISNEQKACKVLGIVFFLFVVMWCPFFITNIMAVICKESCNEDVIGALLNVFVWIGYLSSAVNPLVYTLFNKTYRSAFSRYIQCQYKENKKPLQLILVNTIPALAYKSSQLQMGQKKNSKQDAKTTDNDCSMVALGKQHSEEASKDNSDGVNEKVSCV
Chain of Gonadotropin-releasing hormone receptor (Homo sapiens) (P30968 whole entry, looked up): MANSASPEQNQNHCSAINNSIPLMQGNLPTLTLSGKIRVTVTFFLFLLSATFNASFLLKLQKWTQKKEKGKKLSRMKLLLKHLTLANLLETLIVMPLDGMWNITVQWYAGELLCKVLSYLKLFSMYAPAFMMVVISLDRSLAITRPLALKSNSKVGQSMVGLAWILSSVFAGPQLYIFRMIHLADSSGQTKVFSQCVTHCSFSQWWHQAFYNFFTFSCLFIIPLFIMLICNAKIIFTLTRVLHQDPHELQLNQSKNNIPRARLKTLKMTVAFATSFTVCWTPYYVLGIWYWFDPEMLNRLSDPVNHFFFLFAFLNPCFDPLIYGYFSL

Turning to `COC(=O)c1nc(Cl)c(Cl)nc1N`, in [1], the Potency is 5.96 µM (active). Further, the Potency entry in assay [2], in assay [3], in assay [4], in [5], in assay [6] and in assay [7] was “inactive” in each case. The Potency result in [8], in assay [9], in assay [10] and in assay [11] was “inactive” each time.

On to `CC1=CC(=O)/C(=C(/C)O)C(=O)O1`, for which the Potency entry in assay [1], in assay [2], in assay [3], in assay [4], in [12] and in assay [13] was “inactive” throughout. For the same compound, the Potency result in assay [14], in assay [15], in assay [7], in assay [16], in assay [8] and in [17] was “inactive” in each case. The Potency result in assay [18], in assay [9] and in assay [10] was “inactive” in each case.

As to `CN1CCCC(CC2c3ccccc3Sc3ccccc32)C1` (centres undefined), the Potency entry in [1], in assay [2], in [3], in [4], in assay [5] and in [14] was “inactive” in each case. Besides, the Potency result in assay [7] and in assay [8] was “inactive” throughout. For the same compound, the Potency in assay [16] is 0.0015 µM (active).

As for `C=CC(=O)Nc1cc2c(Nc3ccc(F)c(Cl)c3)ncnc2cc1OCCCN1CCOCC1`, the Potency entry in assay [1], in assay [2], in [3], in [4], in assay [12] and in assay [13] was “inactive” each time. Further, the Potency entry in [14], in assay [19], in assay [7], in assay [16], in assay [8] and in [9] was “inactive” throughout. In addition, in [11], the Potency result is “inactive”.

Take `CC(=O)OCC(=O)[C@@]1(O)[C@H](OC(C)=O)C[C@H]2[C@@H]3CCC4=CC(=O)C=C[C@]4(C)[C@@]3(F)[C@@H](O)C[C@@]21C`: the Potency entry in [1], in assay [2], in assay [3], in [4], in assay [12] and in [13] was “inactive” in each case. Also, the Potency result in assay [14], in assay [19], in assay [15], in [7], in [16] and in assay [8] was “inactive” throughout. Besides, the Potency entry in assay [9], in assay [20], in assay [10] and in assay [11] was “inactive” throughout.

As to `CCCOC(=O)CCCCC(=O)OCCC`, the Potency result in assay [1], in assay [2], in assay [3], in [4], in [12] and in assay [13] was “inactive” in each case. Moreover, the Potency entry in assay [14], in assay [15], in assay [6], in [7], in assay [16] and in assay [8] was “inactive” in each case. Besides, the Potency result in assay [17] and in [10] was “inactive” each time.

Turning to `CC(=O)Oc1ccc2c(c1)CC[C@@H]1[C@@H]2CC[C@]2(C)[C@@H](O)CC[C@@H]12`, the Potency entry in assay [1], in assay [2], in assay [3], in assay [4], in assay [12] and in assay [13] was “inactive” each time. Moreover, the Potency result in assay [14], in assay [19], in [15], in assay [6], in assay [7] and in assay [16] was “inactive” each time. For the same compound, the Potency entry in [17], in assay [18], in assay [9], in assay [10] and in assay [11] was “inactive” in each case.

As to `C#C[C@]1(OC(C)=O)CC[C@H]2[C@@H]3CCC4=C/C(=N/O)CC[C@@H]4[C@H]3CC[C@@]21CC`, the Potency result in assay [1], in assay [2], in [3], in assay [4], in assay [12] and in assay [13] was “inactive” throughout. For the same compound, the Potency result in assay [14], in assay [19], in assay [6], in [7], in assay [8] and in [18] was “inactive” throughout. The Potency entry in [10] and in assay [11] was “inactive” in each case.

The values are drawn from PubChem BioAssay (Tox21).
